G9a inh – inhibitors of human histone lysine methyltransferase G9a | Q96KQ7 | G9a H3K9 monomethylation, AlphaScreen, 2 h | Potency, µM (titrated, usually from 102 µM), inactives show at the highest dose activity, negative = inhibition, hits mostly inhibitors | 8.8% of 350,000 active; note: % is set by controls: 0 for no effect and ±100 for the full control effect; nearly all actives have a fitted effect of over 75% in size
Target sequence (Q96KQ7 913-1193 limits assumed): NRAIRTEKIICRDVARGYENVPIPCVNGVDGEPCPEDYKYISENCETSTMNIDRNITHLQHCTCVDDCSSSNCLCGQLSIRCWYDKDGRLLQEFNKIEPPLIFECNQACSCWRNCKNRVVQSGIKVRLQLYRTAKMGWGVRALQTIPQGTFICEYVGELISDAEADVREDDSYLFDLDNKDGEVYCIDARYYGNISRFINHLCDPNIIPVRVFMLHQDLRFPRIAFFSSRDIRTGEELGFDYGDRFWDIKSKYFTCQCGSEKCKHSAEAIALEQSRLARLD
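G9a (20 nM) was preincubated 15 min with compound, then reacted 2 h at room temperature with 500 nM biotin-H3K9 peptide and 20 µM SAM. Monomethyl-H3K9 detected by AlphaScreen using anti-H3K9me1 antibody.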
BAZ2B block – inhibitors of human BAZ2B bromodomain; Q9UIF8; AlphaScreen BAZ2B-H3K14Ac peptide displacement; Potency, µM (highest dose often 114 µM), inactives show at the top dose activity change, negative = inhibition, actives largely listed as inhibitors; 4.4% of 360,000 active; AID 504333; note: % is set by controls: 0 for no effect and ±100 for the full control effect; nearly all actives have a fitted effect of over 60% in size
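Compounds, titrated to a top concentration of 110 uM, were incubated 30 min at room temperature with preformed BAZ2B/acetyl-K14 H3 peptide complex (50 nM each). Proximity signal was measured by AlphaScreen after 20 min with beads.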
Sfp PPTase inh – Sfp phosphopantetheinyl transferase inhibition; Q9F4F7; Biochemical Sfp PPTase activity, qHTS; Potency, µM, without a hit: largest response in the series, negative = inhibition, most hits filed as inhibitors; 3.5% of 310,000 active;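 note: the enzyme is Sfp with the accession as filed and its product quenches rhodamine fluorescence; 0% = enzyme reaction without inhibitor and -100% = no enzyme wells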
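Compounds were incubated with enzyme (final 15 nM) for 15 min at room temperature before substrate addition started the reaction. Fluorescence at 525 nm excitation, 598 nm emission was recorded immediately and after 30 minutes.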
JMJD2A Tudor inh – JMJD2A Tudor domain (human) inhibition; O75164; AlphaScreen JMJD2A-Tudor / H3K4me3 peptide binding; Potency, µM (top dose mostly 114 µM), for inactives: at the top dose activity change, negative = inhibition, most hits filed as inhibitors; 4.4% of 390,000 active; AID 504339; note: % is set by controls: 0 for no effect and ±100 for the full control effect; nearly all actives have a fitted effect of over 50% in size
HP1b binding inh – inhibitors of HP1-beta chromodomain binding to methylated histone tails; P83916; AlphaScreen HP1-beta / biotin-H3K9me3 peptide binding; Potency, µM (highest dose often 114 µM), without a hit: at the top dose activity change, negative = inhibition, most hits filed as inhibitors; 0.56% of 390,000 active; AID 540317; note: nearly all actives have a fitted effect of over 70% in size
Target sequence (P83916 whole entry, looked up): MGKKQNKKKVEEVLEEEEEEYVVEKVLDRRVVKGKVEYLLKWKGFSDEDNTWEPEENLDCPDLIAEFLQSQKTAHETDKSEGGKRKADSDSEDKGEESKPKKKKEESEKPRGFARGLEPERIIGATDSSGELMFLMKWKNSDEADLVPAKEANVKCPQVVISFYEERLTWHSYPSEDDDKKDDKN
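AlphaScreen: HP1-beta (50 nM) preformed 30 min with biotin-H3(1-18)K9me3 peptide (50 nM) in PBS pH 7.4, 0.01% Tween-20. Compound added for 30 min at RT, then streptavidin donor/nickel chelate acceptor beads (10 ug/mL) for 30 min.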
L3MBTL1 inh – L3MBTL1 (human) inhibition | Q9Y468 | AlphaScreen L3MBTL1–H3K9me1 peptide binding | Potency, µM (highest dose often 57.1 µM), inactives show top-dose activity, negative = inhibition, usual class: inhibitors | 0.66% of 230,000 active | AID 485360; note: % is set by controls: 0 for no effect and ±100 for the full control effect; nearly all actives have a fitted effect of over 60% in size
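L3MBTL1 (50 nM) pre-complexed 30 min with biotinylated H3(1-15)K9me1 peptide (75 nM), then compounds added for 30 min at room temperature; AlphaScreen streptavidin donor/nickel chelate acceptor beads (10 ug/mL final) read after 30 min dark incubation.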
The depositor's hits bear a star; ? = inconclusive; nt = no result shown; ! = a repeat was not active; [ ] = dose if it differs, or a comment. Only some compounds are listed: those with a hit (about 12% of all), similar ones and a draw of the others. Calls come from the whole dose curve; as a rule, active = well fitted curve in the direction sought with a large enough effect; inconclusive = small, poorly fitted or top-dose-only effect, or another doubt; inactive = no such curve, though single readings can be large; an effect the other way counts as inactive or inconclusive. Potency is the fitted concentration of half-maximal effect.

SMILES	G9a inh	BAZ2B block	Sfp PPTase inh	JMJD2A Tudor inh	HP1b binding inh	L3MBTL1 inh
CCOC(=O)C1CCCN(c2ncnc3c2nnn3C)C1 (configuration not stated)	-10.2%[59 µM]	1.9%	nt	-15.3%	51.1%	nt
CC1(C)CC(=O)CC2(C1)NCC(c1ccccc1)c1c2[nH]c2ccccc12 (configuration not stated)	?	-34.8%	-3.4%	?	16.5%	-0.2%
Cc1ccc(C)c(S(=O)(=O)c2c(N)n(/N=C/c3ccco3)c3nc4ccccc4nc23)c1	50.1µM*	?	50.1µM*	-9.3%	28.2%	?
Clc1cccc(-c2sc(Nc3ccccc3)n[n+]2-c2ccccc2)c1Cl	nt	?	50.1µM*	?	7.7%	-1.3%
COc1ccc(CCN2C(=O)CC(C(N)=O)SC2=Nc2ccccc2)cc1 (configuration not stated)	?	?	-5.9%	79.4µM*	12.7%	-27.1%
Oc1ccc(N=Nc2nc(-c3ccccc3)c(-c3ccccc3)[nH]2)cc1	20µM*	11.2µM*	16.1%	22.4µM*	-71.7%	?
FC(F)(F)C(F)(F)C(F)(F)C(F)(F)C(F)(F)C(F)(F)F	10.2%[12.7 µM]	nt	13.9%	nt	nt	nt
COC(=O)c1c(C)[nH]c(C(C)=O)c1C	-19.0%	?	1.7%	10.2%[57.1 µM]	30.3%	-3.1%
O=C(NCc1cccs1)c1nn(-c2ccccc2Cl)nc1CO	?	-2.1%	nt	-13.2%	55.4%	nt
COc1ccc(/C=N/Nc2nc3ccccc3o2)cc1O	39.8µM*	-2.5%	?	-22.1%	19.5%	nt
O=C1N/C(=N\S(=O)(=O)c2ccccc2)S/C1=C\c1cc([N+](=O)[O-])ccc1O	?	-19.6%	12.7%	-17.4%	6.2%	nt
Cc1ccc(C2CC2c2n[nH]c(=S)n2-c2ccc(Cl)cc2)cc1 (configuration not stated)	22.4µM*	-35.1%	20.3%	-14.1%	-5.1%	nt
COc1ccccc1NC(=O)C1CCN(c2cnccn2)CC1	3.2%[59 µM]	-9.5%	nt	-11.3%	10.6%	nt
COc1ccc(-c2nc(CS(=O)(=O)CC(=O)NCc3ccc4c(c3)OCO4)c(C)o2)cc1	nt	-5.0%	-4.5%	-14.5%	38.5%	nt
COc1cccc(-c2sc3ccccc3c2-c2ccc(OCCN3CCCCC3)cc2)c1	nt	nt	nt	?	-10.9%	-3.3%
Cc1ccn2c(Nc3ccc4c(c3)OCO4)c(-c3ccc(N(C)C)cc3)nc2c1	2µM*	nt	nt	?	-2.9%	nt
CCC[C@@H]1NC(=O)[C@@H](NC(C)=O)CSSC[C@@H](C(N)=O)NC(=O)CNC(=O)[C@H](Cc2c[nH]c3ccccc23)NC(=O)[C@H](CCCN=C(N)N)NC(=O)[C@H](Cc2ccc3ccccc3c2)NC(=O)[C@H](Cc2cnc[nH]2)NC(=O)[C@H](CCCN=C(N)N)NC1=O	nt	nt	19.1%	nt	nt	nt
Cc1cccc2sc(N(CCN(C)C)C(=O)c3ccc4ccccc4c3)nc12	39.8µM*	?	-2.4%	?	-10.4%[57 µM]	nt
CCn1cc(CN2CCc3c([nH]c4ccccc34)C2c2ccc(F)c(OC)c2)c(C)n1 (configuration not stated)	44.7µM*	22.4µM*	-2.5%	?	?	-23.8%
CCOC(=O)C1CCCN(c2c(C(=O)c3ccc(OCC)cc3)cnc3ccccc23)C1 (configuration not stated)	?	-38.7%	nt	?	6.0%	nt
CC1=C(C(=O)Nc2cccnc2)C(c2ccc(F)cc2)n2nc(SCc3ccccc3)nc2N1 (configuration not stated)	-2.3%[59 µM]	-34.1%	nt	-0.3%	21.3%	nt
CCCNc1cc(=S)nc(N)[nH]1	0.631µM*	-29.6%	?	22.4µM*	?	-23.3%
O=C(CSc1nc2ncc(Cl)cc2[nH]1)c1ccc2c(c1)OCO2	?	-20.8%	10.3%	-16.6%	22.2%	nt
CCCC(=O)Nc1nc2ccc(OCC)cc2s1	-33.3%	2.4%	7.1%	-13.8%	23.4%	-10.7%
CC(=O)c1ccc(NC(=O)c2noc3c2CCCCC3)cc1	56.2µM*	16.0%	-10.0%	-13.6%	22.7%	3.9%
CN(C)CCCOc1cccc(Oc2ccccc2)c1	14.1µM*	?	-47.2%	56.2µM*	?	-6.8%

Screening data deposited in PubChem BioAssay by National Center for Advancing Translational Sciences (NCATS).
